Consider eleven compounds from PubChem BioAssay (NCATS).

A short description of assay [1]: Cell Viability - LYMP2-014 (AID 983). Further: series mostly up to about 92 µM; nearly all actives have a fitted effect of over 50% in size. Summed up: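 LYMP2-014 human lymphoblastoid cells, 2500/well, treated 24 h at 37 C in complete medium; viability by CellTiter-Glo ATP luminescence after 30 min at room temperature. AC50 from Hill fits of qHTS concentration-response; tetraoctylammonium bromide positive control.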
Assay [2] is described as follows: Cell Viability - LYMP2-016 (AID 984). Further: nearly all actives have a fitted effect of over 55% in size. An outline of the steps: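 Acute toxicity in a Coriell human lymphoblastoid line is scored as loss of intracellular ATP over 24 h of treatment in complete medium. CellTiter-Glo signal is fitted across concentrations with the Hill equation to give AC50.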
The nature of assay [3]: Cell Viability - LYMP2-018 (AID 985).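 Further: compound exposure lasted 24 hr at 37 °C; nearly all actives have a fitted effect of over 50% in size.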 Further: potency means the concentration at half of the fitted maximal effect. Summed up:
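Human lymphoblastoid LYMP2-018 cells, 2500/well, settled 5 hr at 37 C then exposed to compound 24 hr at 37 C; intracellular ATP measured by CellTiter-Glo luminescence. AC50 from Hill-equation concentration-response fits.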

Assay [4] in a line: Cell Viability - LYMP2-020 (AID 986). Further: series mostly up to about 92 µM; nearly all actives have a fitted effect of over 55% in size. An outline of the steps: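 Human lymphoblastoid LYMP2-020 cells (2500/well) preincubated 5 h at 37 C, then treated 24 h at 37 C. Viability measured as intracellular ATP by CellTiter-Glo luminescence after 30 min at room temperature; AC50 from Hill fits.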
A short description of assay [5]: Cell Viability - LYMP2-022 (AID 987). Further: nearly all actives have a fitted effect of over 55% in size. Further: potency means the concentration at half of the fitted maximal effect. Summed up:
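LYMP2-022 lymphoblastoid cells (2500/well, complete medium) were treated with compounds for 24 hours at 37 C; intracellular ATP was then read by CellTiter-Glo luminescence after 30 min at room temperature. AC50 values were derived from Hill-equation fits.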

Assay [6] is described as follows: Cell Viability - LYMP2-024 (AID 988). Further: nearly all actives have a fitted effect of over 60% in size. Further: potency means the concentration at half of the fitted maximal effect. An outline of the steps: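 Human lymphoblastoid LYMP2-024 cells (2500/well) rested 5 hr, then treated with compound for 24 hr at 37 C in complete medium. Viability was measured as intracellular ATP by CellTiter-Glo luminescence. AC50 values came from Hill-equation fits.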
A short description of assay [7]: Cell Viability - LYMP2-026 (AID 989). Further: nearly all actives have a fitted effect of over 50% in size. An outline of the steps:
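Human lymphoblastoid LYMP2-026 cells, 2500/well, exposed to compound 24 h at 37 C in complete medium. Viability as intracellular ATP by CellTiter-Glo luminescence; AC50 from Hill fits of qHTS concentration-response.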

Assay [8] can be described thus: Cell Viability - LYMP1-002 - Assay at 24 hr (AID 993). Summed up:
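Human lymphoblastoid LYMP1-002 cells (2500/well) treated 24 h at 37 °C; viability as intracellular ATP by CellTiter-Glo luminescence. Tetraoctylammonium bromide as positive control; AC50 from Hill-equation fits of qHTS concentration-response.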

Assay [9] is described as follows: Cell Viability - LYMP1-002 - Assay at 40 hr (AID 994). Further: nearly all actives have a fitted effect of over 60% in size. Further: potency means the concentration at half of the fitted maximal effect. An outline of the steps:
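LYMP1-002 human lymphoblastoid cells (2500/well, complete medium) were treated with compounds for 40 hr at 37 C. Intracellular ATP was measured by CellTiter-Glo luminescence, and AC50 values came from Hill-equation fits of concentration-response data; tetraoctylammonium bromide was the positive control.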

Assay [10] addresses Alpha-galactosidase A (Homo sapiens) (UniProt P06280). Nature of the assay: Counterscreen for Glucocerebrosidase Inhibitors: qHTS Assay for Human alpha-Galactosidase at pH 4.5 (AID 992). Summed up:
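Read-out is 4-methylumbelliferone fluorescence (365 nm excitation, 440 nm emission) after a pH 10 NaOH/glycine stop. Reactions held 2 nM enzyme and 80 uM substrate at pH 4.5 for 20 min at room temperature.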
Background: A counterscreen serves to expose hits that act by an unwanted route or on another target.

Records with an inconclusive call do not appear. Active and inactive are the calls of the source. The call rests on the fitted dose curve; in most records, active means well fitted curve in the direction sought with a large enough effect; inconclusive means small, poorly fitted or top-dose-only effect, or another doubt; inactive means no such curve, though single readings can be large; an effect the other way counts as inactive or inconclusive.

Alpha-galactosidase A (Homo sapiens), sequence (P06280 whole entry, looked up): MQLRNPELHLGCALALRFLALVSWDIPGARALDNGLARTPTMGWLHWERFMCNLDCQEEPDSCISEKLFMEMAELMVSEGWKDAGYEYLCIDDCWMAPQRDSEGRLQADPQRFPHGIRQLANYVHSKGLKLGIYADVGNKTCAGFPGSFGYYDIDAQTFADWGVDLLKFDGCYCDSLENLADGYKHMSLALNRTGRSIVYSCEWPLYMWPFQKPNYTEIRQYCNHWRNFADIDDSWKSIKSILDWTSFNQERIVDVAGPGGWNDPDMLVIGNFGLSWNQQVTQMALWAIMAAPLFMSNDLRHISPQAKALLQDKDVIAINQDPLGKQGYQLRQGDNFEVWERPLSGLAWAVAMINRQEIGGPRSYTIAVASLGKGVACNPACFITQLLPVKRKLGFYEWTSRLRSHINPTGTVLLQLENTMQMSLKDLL

With `O=C(O)/C=C\C(=O)O`, the Potency result in assay [1], in [2], in assay [3], in assay [4], in assay [5] and in assay [6] was “inactive” each time. Besides, the Potency entry in assay [7], in assay [8] and in [9] was “inactive” in each case.

`c1cnc2c(c1)ccc1cccnc12`: the Potency in assay [3] was 25.1 µM (active); in assay [5], 12.6 µM (active); in assay [6], 12.6 µM (active); in assay [9] it was 12.6 µM (active). The compound was classed as inactive in assay [10].

As for `N=C(N)SCCc1ccc(CCSC(=N)N)cc1`, the result in [10] was inactive.

Regarding `CN(C)c1nc2c(Br)c(Br)c(Br)c(Br)c2[nH]1`, the result in [10] was inactive.

As for `COc1cc(CNC(=O)CCCC/C=C/C(C)C)ccc1O`, the Potency entry in assay [1], in assay [2], in assay [4], in [5], in [6] and in [7] was “inactive” throughout. Moreover, the Potency result in [8] and in [9] was “inactive” each time.

In the case of `Nc1ccc([N+](=O)[O-])cc1O`, the Potency result in assay [1], in assay [2], in [3], in [4], in assay [5] and in assay [6] was “inactive” in each case. Also, the Potency entry in assay [7], in assay [8] and in assay [9] was “inactive” throughout.

As to `O=c1cc(-c2ccccc2)oc2ccccc12`, the Potency entry in [1], in assay [2], in [3], in assay [4], in [5] and in assay [6] was “inactive” in each case. Besides, the Potency result in assay [7], in [8] and in [9] was “inactive” in each case.

Consider `Nc1ccc(O)c([N+](=O)[O-])c1`, for which the Potency entry in [1], in assay [2], in assay [3], in [4], in assay [5] and in assay [6] was “inactive” in each case. Besides, the Potency result in [7], in assay [8] and in assay [9] was “inactive” each time.

For `CN1CCC[C@H]1c1cccnc1`, the Potency result in [1], in assay [2], in assay [3], in [4], in assay [5] and in assay [6] was “inactive” throughout. Moreover, the Potency entry in assay [7], in [8] and in [9] was “inactive” in each case.

As for `CN(C)CCC(c1ccc(Cl)cc1)c1ccccn1` (stereo not drawn), the Potency entry in [1], in [2], in assay [3], in assay [4], in [5] and in [6] was “inactive” throughout. The Potency result in assay [7], in [8] and in assay [9] was “inactive” in each case.

For the compound `CCCOC(=O)c1ccc(O)cc1`, the Potency entry in [1], in [2], in assay [3], in assay [4], in [5] and in [6] was “inactive” each time. The Potency entry in assay [7], in assay [8] and in assay [9] was “inactive” each time.
